Reference: the supplement of paper PMC9337992
± gives the standard deviation of the averaged measurements.

system: MDAMB468; assay: cell proliferation (confluence) relative to DMSO control; higher = less growth inhibition; conditions: 5 uM; 6 d
Description: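 Epigenetic chemical probe screen: 15 TNBC cell lines, 500 cells per well in 384-well plates, treated with 5 uM of each of 36 SGC probes for 6 d. Confluency was imaged by IncuCyte ZOOM and normalised to DMSO control wells. Four replicate wells per compound.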

First: c1ccc([C@@H]2C[C@H]2NC2CCNCC2)cc1
Second: COc1cc(C(=O)N2CC[C@@H](O)[C@@H](N)C2)cc2nc(-c3cc4ccccc4n3CC3CC3)n(C)c12
The cell proliferation of the first is higher: 79 ± 12% for the first, 45.6 ± 5% for the second.

`O=C(O)CNC(=O)c1c(O)c2ccccc2n(Cc2ccccc2)c1=O` gave a cell proliferation of 77.3 ± 4.1%.
